Sampled rows, rich in hits. Any-hit rate of the full collection: about 10%.
G9a inh – inhibitors of human histone lysine methyltransferase G9a | Q96KQ7 | G9a H3K9 monomethylation, AlphaScreen, 2 h | Potency, µM (highest dose often 102 µM), for the others: top-dose activity, negative = inhibition, most hits filed as inhibitors | actives 8.8% (n = 350,000) | AID 504332; note: % is set by controls: 0 for no effect and ±100 for the full control effect; nearly all actives have a fitted effect of over 75% in size
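Quantitative HTS format: methyltransferase activity on a biotin-tagged H3K9 peptide is measured by AlphaScreen, using a rabbit anti-monomethyl-H3K9 antibody with streptavidin donor and anti-IgG acceptor beads. Final levels are 20 nM enzyme, 500 nM peptide, 20 uM SAM; 2 h RT.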
GLS inh – glutaminase GLS (human) inhibition; O94925; GLS enzymatic activity, qHTS titration; Potency, µM (doses to about 45.5 µM), inactives show top-dose activity change, negative = inhibition, hits mostly inhibitors; actives 0.21% (n = 410,000); AID 624170; note: % is set by controls: 0 for no effect and ±100 for the full control effect
Target sequence (O94925 whole entry, looked up): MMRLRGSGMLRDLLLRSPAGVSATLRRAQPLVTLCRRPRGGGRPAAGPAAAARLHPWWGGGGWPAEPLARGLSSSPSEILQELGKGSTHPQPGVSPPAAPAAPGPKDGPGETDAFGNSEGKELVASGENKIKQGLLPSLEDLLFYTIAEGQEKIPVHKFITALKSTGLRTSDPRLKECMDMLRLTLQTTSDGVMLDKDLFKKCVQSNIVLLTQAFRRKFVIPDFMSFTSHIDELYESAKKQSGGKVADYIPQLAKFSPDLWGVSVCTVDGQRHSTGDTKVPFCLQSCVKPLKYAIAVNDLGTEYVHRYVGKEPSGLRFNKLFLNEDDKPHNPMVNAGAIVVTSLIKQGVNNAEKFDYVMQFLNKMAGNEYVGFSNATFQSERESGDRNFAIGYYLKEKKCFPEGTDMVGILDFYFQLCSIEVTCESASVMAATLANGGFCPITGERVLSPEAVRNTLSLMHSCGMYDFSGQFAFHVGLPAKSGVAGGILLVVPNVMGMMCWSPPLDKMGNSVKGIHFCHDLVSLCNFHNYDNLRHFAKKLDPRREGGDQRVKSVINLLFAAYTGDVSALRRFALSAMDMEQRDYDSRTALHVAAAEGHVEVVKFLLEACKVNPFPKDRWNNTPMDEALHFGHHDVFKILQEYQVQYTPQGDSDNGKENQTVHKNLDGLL
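hKGA; 45 mM KH2PO4 pH 8.2 + 0.02% Tween-20; cpd via pin tool; 1 mM Gln soln; GluOx/HRP/Amplex Red; RT 30 min; fluor. t0 & final.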
JMJD2A Tudor – inhibitors of human JMJD2A Tudor domain; AlphaScreen JMJD2A-Tudor / H3K4me3 peptide binding; Potency, µM (titrated, usually from 114 µM), inactives show at the top dose activity change, negative = inhibition, hits mostly inhibitors; actives 4.4% (n = 390,000); AID 504339; note: % is set by controls: 0 for no effect and ±100 for the full control effect; nearly all actives have a fitted effect of over 50% in size
HP1b binding inh – HP1-beta chromodomain-methylated histone interaction inhibition | AlphaScreen HP1-beta / biotin-H3K9me3 peptide binding | P83916 | actives 0.56% (n = 390,000) | Potency, µM (doses to about 114 µM), for the others: top-dose activity change, negative = inhibition, usual class: inhibitors; note: nearly all actives have a fitted effect of over 70% in size
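Compound inhibition of the preformed complex between 50 nM HP1-beta and 50 nM biotinylated H3K9me3 peptide was read by AlphaScreen. Buffer was PBS pH 7.4 with 0.01% Tween-20. Incubations ran 30 min at room temperature, with 10 ug/mL donor/acceptor beads.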
BAZ2B block – blocks human BAZ2B; Q9UIF8; AlphaScreen BAZ2B-H3K14Ac peptide displacement; Potency, µM (top dose mostly 114 µM), inactives show at the highest dose activity change, negative = inhibition, actives largely listed as inhibitors; actives 4.4% (n = 360,000); note: % is set by controls: 0 for no effect and ±100 for the full control effect; nearly all actives have a fitted effect of over 60% in size
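Compounds, titrated to a top concentration of 110 uM, were incubated 30 min at room temperature with preformed BAZ2B/acetyl-K14 H3 peptide complex (50 nM each). Proximity signal was measured by AlphaScreen after 20 min with beads.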
An asterisk follows results filed as active; ? = inconclusive; . = no result given; [ ] = remark or other dose. Calls come from the whole dose curve; as a rule, active = well fitted curve in the direction sought with a large enough effect; inconclusive = small, poorly fitted or top-dose-only effect, or another doubt; inactive = no such curve, though single readings can be large; an effect the other way counts as inactive or inconclusive. Potency is the fitted concentration of half-maximal effect.

SMILES	G9a inh	GLS inh	JMJD2A Tudor	HP1b binding inh	BAZ2B block
CCN(C(=O)Cn1c(=O)n2nc(CCn3nc(C)cc3C)nc2c2ccccc21)c1cccc(C)c1	13%[2.33 µM]	3%	-21%	26%	0%
CN(C)S(=O)(=O)c1ccc(=S)[nH]c1	1.4µM*	3%	56µM*	?	.
O=C(O)[C@H](Cc1ccccc1)N1C(=O)c2ccncc2C1=O	-7%[59 µM]	8%	-8%	12%	-4%
CCN(C(=O)CSc1ncccn1)c1c(N)n(Cc2ccccc2)c(=O)[nH]c1=O	50µM*	4%	-17%	21%	-6%
COCCNC(=O)c1cc2cc(Cl)cc(Cl)c2oc1=O	45µM*	-9%	-6%	?	-3%
CC(C)(C)c1ccccc1NC(=O)c1ccc(-n2cncn2)c([N+](=O)[O-])c1	-42%	-3%	-26%	25%	2%
Oc1ccc2ccccc2c1C=NC1CCCCC1	8.9µM*	-4%	-31%	-27%	?
CC(C)C1C(C#N)=C(N)Oc2n[nH]c(-c3ccccc3)c21 (centres undefined)	-4%[59 µM]	1%	6%	23%	-6%
O=C1CCC(=O)N1OCCCOc1ccc(Br)cc1Cl	-13%[59 µM]	-1%	10%	69%	0%
CC(OCC(O)CN1CCN(S(=O)(=O)c2ccc(Cl)cc2)CC1)c1ccc(Cl)cc1 (centres undefined)	.	0%	.	.	.
Cc1cc(S(=O)(=O)NCC(c2ccc(N(C)C)cc2)N2CCOCC2)ccc1F (centres undefined)	-21%[12.7 µM]	22%	?	-6%	?
Cc1ccc(NC(=O)CSc2nnc(-c3ccccc3Br)o2)cc1C	10µM*	0%	-17%	15%	-5%
COc1cc([N+](=O)[O-])ccc1-c1ccc(/C=C2\C(=O)ON=C2c2ccccc2)o1	.	30%	?	-28%[57 µM]	.
O=S1(=O)N=C(SCCO)c2ccccc21	79µM*	15%	?	35%	?
COc1cc2ccccc2cc1C(=O)NC(=S)Nc1ccc(C(=O)O)cc1	?	26%	50µM*	-1%	50µM*
COc1cc(CNCc2ccc(OC)c(OC)c2OC)cc(OC)c1	?	3%	2.5µM*	-50%	50µM*
CCCn1c(=O)c2[nH]cnc2n(-c2ccc(Cl)cc2)c1=O	10%	1%	4%	21%	-1%
N#Cc1c(Sc2ncc(C(F)(F)F)cc2Cl)nsc1C/C=N\OCc1ccccc1Br	20µM*	4%	?	-22%	45µM*
CCOC(=O)C1=C(COC(=O)CNS(=O)(=O)c2ccc(C)c(C)c2)NC(=O)NC1C (centres undefined)	.	-11%	.	.	.
CN(C(=O)c1cccnc1)c1nnc(-c2ccccn2)s1	?	-2%	-14%	19%	56µM*
Cc1ccc(C(=O)O)cc1S(=O)(=O)Nc1ccccc1C(=O)NC1CC1	-33%	6%	-22%	20%	5%
CC(=O)c1ccc(NC(=O)C2CCN(S(=O)(=O)c3cccc4cccnc34)CC2)cc1	50µM*	-1%	-23%	31%	-4%
COc1ccc(OCCn2cnc(Cl)c2Cl)cc1	-25%	6%	-17%	8%	-35%
CCc1cccc(C)c1NC(=O)c1cccc(C(=O)Nc2c(C)cccc2CC)c1	-1%[59 µM]	9%	-14%	-6%	-1%
CCC(C(=O)NCC1CCCO1)N(C(=O)c1snc(C(N)=O)c1N)c1ccc(Cl)cc1 (centres undefined)	-1%	1%	-3%	16%	22%
COc1cccc(CN(C)C(=O)COc2cccc3c2OC(C)(C)C3)c1OC	.	10%	-1%	14%	.
CC(C)C[C@H](N)c1cn([C@@H](Cc2cc3ccccc3[nH]2)C(=O)N2CCNCC2)nn1	?	11%	?	13%	-22%
CCCCn1c(N)c(N(CCC(C)C)C(=O)C2CC(=O)N(Cc3ccc(C)cc3)C2)c(=O)[nH]c1=O (centres undefined)	?	0%	0%	19%	21%
O=c1c(-c2cc(F)cc(F)c2)nc2cnc(N3CCNCC3)nc2n1C1CC1	-3%[0.501 µM]	.	.	.	.
O=C(Nc1nc(-c2ccccn2)cs1)C1CCCC1	?	12%	?	-17%	50µM*
